# Measurements as given in PubChem BioAssay (NCATS).
# Records with an inconclusive call do not appear. A call without a number means that no potency is given here. Calls of active or inactive are those of the source. Unless noted, calls follow the shape of the dose curve; as a rule, active = well fitted curve in the direction sought with a large enough effect; inconclusive = small, poorly fitted or top-dose-only effect, or another doubt; inactive = no such curve, though single readings can be large; an effect the other way counts as inactive or inconclusive.
# Key:
# [1] = S16 Schwann cell PMP22 intronic element firefly luciferase assay (AID 624032); also: nearly all actives have a fitted effect of over 30% in size; also: potency is read from the fitted curve at half-maximal effect
# Procedure, shortened: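 Rat S16 Schwann cells stably carrying firefly luciferase driven by a PMP22 intronic element, in 10% FBS, treated 24 h at 37 C. ONE-Glo luminescence normalized to PTC124 control and DMSO (0%); curves classed by r2, magnitude and activity.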
# [2] = S16 Schwann cell PMP22 intronic element beta-lactamase assay (AID 624044; calls by dose curve; also: nearly all actives have a fitted effect of over 15% in size)
# Procedure, shortened: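 Beta-lactamase reporter under a PMP22 intronic regulatory element in stable S16 rat Schwann cells; 24 h compound exposure. 460 nm blue signal normalized between DMSO (0%) and potassium clavulanate, with 535 nm FRET tracking viability; curves classed by r2 and response.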
# [3] = target: Glutaminase kidney isoform, mitochondrial (Homo sapiens) (UniProt O94925); experiment: qHTS for Inhibitors of Glutaminase (GLS): LOPAC Validation (AID 624146);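 also: glutamate product detected by oxidase and peroxidase coupled Amplex red fluorescence gain; nearly all actives have a fitted effect of over 60% in size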
# Glutaminase kidney isoform, mitochondrial (Homo sapiens), sequence (O94925 whole entry, looked up, canonical isoform): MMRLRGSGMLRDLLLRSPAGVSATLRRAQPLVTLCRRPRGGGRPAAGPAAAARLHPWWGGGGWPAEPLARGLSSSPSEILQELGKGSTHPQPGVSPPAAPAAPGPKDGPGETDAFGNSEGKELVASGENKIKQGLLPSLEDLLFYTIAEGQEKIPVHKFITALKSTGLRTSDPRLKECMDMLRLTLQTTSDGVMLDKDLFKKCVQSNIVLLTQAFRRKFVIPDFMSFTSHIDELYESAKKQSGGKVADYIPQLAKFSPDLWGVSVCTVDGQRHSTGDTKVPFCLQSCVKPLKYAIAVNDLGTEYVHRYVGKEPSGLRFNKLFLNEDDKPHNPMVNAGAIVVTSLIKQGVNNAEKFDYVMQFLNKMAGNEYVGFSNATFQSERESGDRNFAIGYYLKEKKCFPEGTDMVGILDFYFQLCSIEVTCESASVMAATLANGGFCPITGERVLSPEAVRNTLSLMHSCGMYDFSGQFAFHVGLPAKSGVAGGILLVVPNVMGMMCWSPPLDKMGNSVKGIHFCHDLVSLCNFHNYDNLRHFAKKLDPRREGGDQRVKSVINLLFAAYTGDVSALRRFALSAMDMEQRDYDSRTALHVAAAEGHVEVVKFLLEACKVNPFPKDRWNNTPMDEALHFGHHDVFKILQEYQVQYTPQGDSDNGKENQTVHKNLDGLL
# Procedure, shortened: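 Assay buffer: 45 mM KH2PO4 pH 8.2, 0.02% Tween-20. hKGA acts on L-glutamine (1 mM solution added); product glutamate is reported by an oxidase/peroxidase Amplex Red coupling, with fluorescence taken at baseline and 30 min.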
# [4] = qHTS of Trypanosoma Brucei Inhibitors: LOPAC Validation (AID 624147)
# Procedure, shortened: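 T. brucei PYK with substrate was exposed to pin-transferred compounds across a concentration series, then started with 130 uM ADP (final). After 45 min at room temperature, Kinase-Glo Plus luminescence was read, normalized and curve-fitted.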
# [5] = target: Glucagon-like peptide 1 receptor (Homo sapiens) (UniProt P43220); experiment: qHTS of GLP-1 Receptor Agonists: LOPAC Validation (AID 624148);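 also: higher luminescence signal means agonism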
# Glucagon-like peptide 1 receptor (Homo sapiens), sequence (P43220 whole entry, looked up): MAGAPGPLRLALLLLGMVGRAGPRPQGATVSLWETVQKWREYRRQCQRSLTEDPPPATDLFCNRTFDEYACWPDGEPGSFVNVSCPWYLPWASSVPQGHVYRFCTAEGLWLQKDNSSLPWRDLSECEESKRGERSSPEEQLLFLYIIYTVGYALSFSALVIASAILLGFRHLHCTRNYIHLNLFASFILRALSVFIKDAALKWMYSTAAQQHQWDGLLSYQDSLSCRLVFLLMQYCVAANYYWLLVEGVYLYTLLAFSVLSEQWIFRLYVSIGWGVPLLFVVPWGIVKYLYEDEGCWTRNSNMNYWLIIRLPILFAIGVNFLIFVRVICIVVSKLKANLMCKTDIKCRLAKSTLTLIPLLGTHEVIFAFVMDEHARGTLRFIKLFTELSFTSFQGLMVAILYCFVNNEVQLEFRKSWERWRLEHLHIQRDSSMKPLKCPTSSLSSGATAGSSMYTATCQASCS
# Procedure, shortened: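 HEK293 cells stably co-expressing GLP-1R and a cAMP-responsive luciferase reporter, plated 12 hours before compound, then incubated 4-6 hr at 37 deg C. Luminescence read 12 min after detection reagent.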
# [6] = HTS Assay for Allosteric Antagonists of the Human D2 Dopamine Receptor: Hit Validation in HTRF (AID 624455);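 also: stable D1 dopamine receptor cell line scored for blocking the D1 response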
# Procedure, shortened: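 Inhibition of the D1-mediated response was measured by HTRF. Cells used were a line stably expressing the D1 dopamine receptor.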
# [7] = target: Luciferin 4-monooxygenase (Photinus pyralis) (UniProt P08659); experiment: Biochemical firefly luciferase enzyme assay for NPC (AID 624030);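 also: purified P. pyralis luciferase at 10 nM with luciferin and ATP substrate; nearly all actives have a fitted effect of over 70% in size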
# Luciferin 4-monooxygenase (Photinus pyralis), sequence (P08659 whole entry, looked up): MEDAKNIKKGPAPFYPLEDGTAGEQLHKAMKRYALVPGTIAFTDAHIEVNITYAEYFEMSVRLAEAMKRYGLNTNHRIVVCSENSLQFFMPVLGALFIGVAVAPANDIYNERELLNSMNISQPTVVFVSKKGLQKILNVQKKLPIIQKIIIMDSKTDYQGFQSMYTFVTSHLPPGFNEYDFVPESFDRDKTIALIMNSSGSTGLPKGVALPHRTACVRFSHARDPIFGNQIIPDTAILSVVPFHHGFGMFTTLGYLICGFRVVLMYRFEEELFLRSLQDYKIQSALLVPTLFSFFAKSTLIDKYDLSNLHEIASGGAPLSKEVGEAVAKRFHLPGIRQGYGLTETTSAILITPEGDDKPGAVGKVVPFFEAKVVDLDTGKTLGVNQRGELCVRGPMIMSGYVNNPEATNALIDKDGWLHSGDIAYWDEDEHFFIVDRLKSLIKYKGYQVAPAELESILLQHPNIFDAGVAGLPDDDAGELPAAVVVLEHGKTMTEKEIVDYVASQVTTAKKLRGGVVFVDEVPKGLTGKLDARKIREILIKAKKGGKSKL
# Procedure, shortened: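 Purified P. pyralis luciferase at 10 nM in 50 mM Tris Acetate (final), luminescence read within 5 minutes of enzyme addition to compounds. Activity normalised to PTC124 versus DMSO; concentration-response curves classed by r2, magnitude and activity.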
# [8] = S16 Schwann cell viability assay (CellTiter-Glo assay) (AID 624031); also: nearly all actives have a fitted effect of over 70% in size; also: potency is read from the fitted curve at half-maximal effect
# Procedure, shortened: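 CellTiter-Glo ATP luminescence counter-screen in untransfected S16 rat Schwann cells, 24h compound exposure at 37 degree Celsius after overnight seeding (500-750 cells/well); response scaled between cell-free wells and DMSO (0% activity), curves classed by r2 and magnitude.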
# [9] = Cell Proliferation Assay against the TMD8 Cell Line (AID 651645); conditions: TMD8 DLBCL cell line proliferation/viability; at 46.1 µM (top of the series);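 also: cells exposed to compound for 48 h before reading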
# Procedure, shortened: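 Seed log-phase TMD8 cells in RPMI containing 5% FBS, add compounds at once, incubate 48 hours at 37C. Equilibrate to room temperature, add CellTiter-Glo, read luminescence after 15 minutes and express relative to DMSO and bortezomib controls.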
# [10] = Cell Proliferation Assay against the HBL1 Cell Line (AID 651646); conditions: HBL1 DLBCL cells; at 46.1 µM (top of the series);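 also: cells exposed to compound for 48 h before reading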
# Procedure, shortened: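 HBL1, 500 cells/well, RPMI no phenol red + 5% FBS; cpd pinned, 48 h 37C/5% CO2; CellTiter-Glo, 15 min RT, luminescence. % activity: DMSO = 100%, bortezomib 9.2 uM final = 0%.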
# [11] = Cell Proliferation Assay against the TMD8 Cell Line (Caspase readout at 16 hrs) (AID 651712); conditions: TMD8 lymphoma cells, caspase activation luminescence; also: potency is read from the fitted curve at half-maximal effect
# Procedure, shortened: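 Caspase-Glo luminescence after 16 h compound exposure of TMD8 cells, 37 °C, 5% CO2. Medium: RPMI without phenol red, 5% FBS. Normalisation: DMSO = 0%, bortezomib 9.2 uM final = 100%.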
compound,measurement,setting,value
O=S(=O)(O)c1ccc2nc(-c3ccccc3)[nH]c2c1,Potency,[1],inactive
same,Potency,[2],inactive
Cn1cnc2c(NCc3ccccc3)nc(NCCO)nc21,Potency,[3],inactive
same,outcome,[4],inactive
same,outcome,[5],inactive
same,outcome,[6],inactive
O=C(O)c1ccccc1S,Potency,[7],inactive
CCOC(=O)NNc1ccc(N(CC)CC(C)O)nn1 (centres undefined),Potency,[7],inactive
CN1CCC(Nc2ncc3ncnc(Nc4ccc(F)c(Cl)c4)c3n2)CC1,Potency,[7],inactive
same,Potency,[1],36.1 µM (active)
CC(NN)c1ccccc1 (centres undefined),Potency,[7],inactive
COc1cccc2c1[C@@H]1CN(CCCCn3c(=O)[nH]c4c(sc5ncc(-c6ccccc6)nc54)c3=O)C[C@@H]1CO2,Potency,[7],inactive
same,Potency,[3],inactive
same,outcome,[4],inactive
same,outcome,[5],inactive
same,outcome,[6],inactive
Clc1ccc2c(c1)N=C(N1CCNCC1)c1ccccc1N2,Potency,[3],inactive
same,outcome,[4],inactive
same,outcome,[5],inactive
same,outcome,[6],inactive
OC(CCCN1CCCCC1)(c1ccccc1)c1ccccc1,Potency,[7],inactive
CCN(CC)CCNC(=O)c1ccc(NS(C)(=O)=O)cc1,Potency,[7],inactive
same,Potency,[3],inactive
same,outcome,[4],inactive
same,outcome,[5],inactive
same,outcome,[6],inactive
NC(N)=NCCCCN=C(N)N,Potency,[7],inactive
same,Potency,[3],inactive
same,outcome,[4],inactive
same,outcome,[5],inactive
same,outcome,[6],inactive
CCCCCC[C@@H](CCC)C(=O)O,Potency,[7],inactive
C[C@@]12CCC[C@H]1[C@@H]1CC[C@H]3C[C@@H](O)CC[C@]3(C)[C@H]1CC2,Potency,[7],inactive
COc1ccccc1N1CCN(CCN2C(=O)CC3(CCCC3)CC2=O)CC1,Potency,[3],inactive
same,outcome,[4],inactive
same,outcome,[5],inactive
same,outcome,[6],inactive
Nc1ccc2cc3ccc(N)cc3nc2c1,Potency,[7],inactive
same,Potency,[8],inactive
same,Potency,[1],inactive
OC1(c2ccc(Cl)c(C(F)(F)F)c2)CCN(CCCC(c2ccc(F)cc2)c2ccc(F)cc2)CC1,Potency,[7],inactive
CN(C)c1cc2c(Nc3ccc4c(cnn4Cc4ccccc4)c3)ncnc2cn1,outcome,[4],inactive
same,outcome,[5],inactive
same,outcome,[6],inactive
CC(C)=CCC/C(C)=C/CC/C(C)=C/CCC(=O)OC/C=C(\C)CCC=C(C)C,Potency,[7],inactive
Brc1ccc([C@H]2CN3CCSC3=N2)cc1,Potency,[3],inactive
same,outcome,[4],inactive
same,outcome,[5],inactive
same,outcome,[6],inactive
CCC(C(=O)NC(=O)NC(C)=O)c1ccccc1 (centres undefined),Potency,[7],inactive
N[C@@H](Cn1ccc(=O)c(O)c1)C(=O)O,outcome,[4],inactive
same,outcome,[5],inactive
same,outcome,[6],inactive
CC(C)N(CCC(=O)c1ccc2ccccc2c1)Cc1ccccc1,outcome,[4],inactive
same,outcome,[5],inactive
same,outcome,[6],inactive
C[C@@H](O[C@H]1OCCN(Cc2n[nH]c(=O)[nH]2)[C@H]1c1ccc(F)cc1)c1cc(C(F)(F)F)cc(C(F)(F)F)c1,viability (% of control),[9],8.07%
same,"viability, percent of control",[10],8.93%
same,Potency,[11],11.8 µM (active)
C1N2CN3CN1CN(C2)C3,Potency,[7],inactive
Nc1ncnc2nc[nH]c12,Potency,[7],inactive
same,Potency,[8],inactive
same,Potency,[1],inactive
same,Potency,[2],inactive
CC(=O)Nc1c(I)c(NC(C)=O)c(I)c(C(=O)O)c1I,Potency,[7],inactive
Cc1nn(-c2ccccc2)c(C)c1/C=N/N1CCN(Cc2ccccc2)CC1,Potency,[3],inactive
same,outcome,[4],inactive
same,outcome,[5],inactive
same,outcome,[6],inactive
O=[N+]([O-])c1ccc(-c2nc(-c3ccc(F)cc3)c(-c3ccncc3)[nH]2)cc1,Potency,[3],inactive
same,outcome,[4],inactive
same,outcome,[5],inactive
same,outcome,[6],inactive
COC(=O)C1=CO[C@@H](O)[C@@H]2C(CO)=CC[C@H]12,Potency,[3],inactive
same,outcome,[4],inactive
same,outcome,[5],inactive
same,outcome,[6],inactive
O=C1NC(c2cccc([N+](=O)[O-])c2)=CCN1c1ccccc1O,outcome,[4],inactive
same,outcome,[5],inactive
same,outcome,[6],inactive
CCCCCCCCCCCCCCCC[N+](C)(C)Cc1ccccc1,Potency,[7],inactive
same,Potency,[8],16.1 µM (active)
same,Potency,[1],14.4 µM (active)
same,Potency,[2],inactive
